# D1 PAM = Potentiators of Human D1 Dopamine Receptor: qHTS. 360,000 compounds, 0.036% hits. HEK293 TREx D1 cells, calcium flux, dopamine EC20 potentiation. potentiation, % at 10 µM. D(1A) dopamine receptor (Homo sapiens), P21728; in the data active means potentiation above about 30%; further: 0% is about no effect
# USP2a block = qHTS Assay for Inhibitors of Ubiquitin-specific Protease USP2a Using CHOP2 as the Reporter; Ubiquitin carboxyl-terminal hydrolase 2 (Homo sapiens), O75604; USP2 core, Ub-CHOP2 coupled fluorogenic reporter, 485/531; Potency, µM (doses to about 38.3 µM), inactives show at the highest dose activity change, negative = inhibition, most hits filed as inhibitors; 330,000 compounds, 0.01% hits; AID 463254, 2010;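 further: potency means the concentration at half of the fitted maximal effect; plate controls were DMSO wells for no effect and full inhibition by NEM control for full effect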
# Target sequence (O75604 whole entry, looked up): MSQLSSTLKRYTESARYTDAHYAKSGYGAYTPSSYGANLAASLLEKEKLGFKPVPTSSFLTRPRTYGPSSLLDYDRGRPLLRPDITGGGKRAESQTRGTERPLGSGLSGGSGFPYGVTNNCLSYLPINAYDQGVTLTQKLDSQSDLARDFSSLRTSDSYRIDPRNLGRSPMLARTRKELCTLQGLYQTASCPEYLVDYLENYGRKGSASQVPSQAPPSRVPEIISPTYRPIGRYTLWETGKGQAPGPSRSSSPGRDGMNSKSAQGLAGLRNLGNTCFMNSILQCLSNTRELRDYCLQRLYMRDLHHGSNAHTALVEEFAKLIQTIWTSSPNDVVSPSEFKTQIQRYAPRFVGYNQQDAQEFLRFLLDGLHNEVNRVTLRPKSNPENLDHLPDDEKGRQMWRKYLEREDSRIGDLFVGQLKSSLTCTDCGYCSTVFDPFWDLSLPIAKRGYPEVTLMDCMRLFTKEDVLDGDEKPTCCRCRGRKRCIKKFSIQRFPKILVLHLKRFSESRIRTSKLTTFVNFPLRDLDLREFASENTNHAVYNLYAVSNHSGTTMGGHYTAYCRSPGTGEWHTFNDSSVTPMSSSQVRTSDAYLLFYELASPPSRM
#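 USP2 core (10nM final) preincubated 30min RT with compound in 20mM Tris-HCl pH 8.0, 2mM CaCl2, 2mM beta-mercaptoethanol, 0.05% CHAPS; 25nM Ub-CHOP2 plus 25nM reporter substrate added, fluorescence (Ex485/Em531) read after 60min.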
# D1 antagonist = Antagonist of Human D 1 Dopamine Receptor: qHTS. activity change, negative = inhibition, % at 10 µM. D(1A) dopamine receptor (Homo sapiens), P21728. 360,000 compounds, 3.2% hits. HEK293 TREx D1 cells, calcium flux, dopamine EC80; active compounds read low; in the data active means activity change below about -30%; further: on the % scale 0 is the no-effect control and ±100 the full control effect
#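 Kinetic fluorescence of a calcium dye serves as the read-out. D1-expressing Hek293 Trex cells, induced overnight at 30 C, are exposed to compound for 180 s before an EC80 dopamine addition, then read 180 s further.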
# Eya2 inh = qHTS Assay for Inhibitors of the Phosphatase Activity of Eya2; Protein phosphatase EYA2 (Homo sapiens), O00167; recombinant Eya2, OMFP fluorescence dephosphorylation (OMFP is methylfluorescein phosphate); Potency, µM (doses to about 76.9 µM), inactives show at the top dose activity, negative = inhibition, hits mostly inhibitors; 330,000 compounds, 0.006% hits; further: potency means the concentration at half of the fitted maximal effect; on the % scale 0 is the no-effect control and ±100 the full control effect
#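 Eya2 protein (added as 0.2 uM solution) was preincubated with compound for 10 min at ambient temperature in 50 mM HEPES pH 7.5, 50 mM NaCl, 5 uM MgCl2, 0.05% BSA, 1 mM DTT. OMFP (added at 50 uM) then reacted 10 min; fluorescence read at 485/525 nm.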
# GALK inhibitor = qHTS Assay for Inhibitors of Human Galactokinase (GALK); P51570; Purified GALK, Kinase-Glo residual ATP luminescence; Potency, µM (top dose mostly 57.5 µM), for inactives: at the top dose activity change, negative = inhibition, most hits filed as inhibitors; 270,000 compounds, 0.007% hits; further: potency means the concentration at half of the fitted maximal effect; on the % scale 0 is the no-effect control and ±100 the full control effect
#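 5 nM enzyme, 35 uM ATP, 100 uM galactose, 20 mM HEPES pH8.0, 5 mM MgCl2; 1 h RT; residual ATP by Kinase-Glo Plus luminescence, qHTS format.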
# D1 ag = Allosteric Agonists of the Human D1 Dopamine Receptor: qHTS. D(1A) dopamine receptor (Homo sapiens), P21728. HEK293 T-REx D1 cells, calcium flux, agonist mode. activation, % at 2 µM. 360,000 compounds, 1% hits. AID 504660, 2011; in the data active means activation above about 30%; further: 0% is about no effect
#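 Tetracycline-induced HEK293 TREx D1 cells, force-coupled to calcium signalling, were dye-loaded with a no-wash calcium kit. Compound was pin-added after a 10 s baseline. Fluorescence was read kinetically at 1 cycle/s for 180 s, with calcium rises flagged as agonism.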
# The depositor's hits bear a star; ? = inconclusive; . = no result given; [ ] = remark or other dose. This is a sample that favours compounds with a hit; in the whole collection about 3.9% have one here. Unless noted, the call rests on the fitted dose curve; in most records, active means well fitted inhibition curve with a large enough effect; inconclusive means small, poorly fitted or top-dose-only effect, or effect the other way; inactive means flat fitted curve, though single readings scatter.
SMILES,D1 PAM,USP2a block,D1 antagonist,Eya2 inh,GALK inhibitor,D1 ag
O=[N+]([O-])c1ccc(C(=S)N2CCN(c3ccc(F)cc3)CC2)cc1,4,-1%,-33*,-8%,3%,0
O=C(CN1CCN(Cc2ccc3c(c2)OCO3)CC1)Nc1cc(S(=O)(=O)N2CCCC2)ccc1Cl,-8,0%,-8,-7%,0%,7
Nc1nc2ccc([N+](=O)[O-])cc2[nH]1,-5,0%,10,-22%,-1%,3
COc1ccc(C2C(=O)N(C3CCC(C)CC3)CC(=O)N2C2CCCC2)cc1OC (configuration not stated),2,.,9,.,.,0
Cn1cnc(S(=O)(=O)N2CCC(C(=O)NCc3ccccc3Cl)CC2)c1,-1,.,11,.,.,-2
C[C@@H](CN1CCC(Cc2ccccc2)CC1)[C@@H](O)c1ccc(O)cc1,-6,0%,-33*,3%,.,7
O=C(COC(=O)c1n[nH]c2ccccc12)Nc1cccc(S(=O)(=O)N2CCOCC2)c1,-9,2%,-31*,1%,4%,4
CC(C)(C)C(=O)Nc1ccc(Sc2ccc([N+](=O)[O-])cc2)cc1,-10,4%,-34*,-5%,-4%,7
OCC1(Cc2cccc(C(F)(F)F)c2)CCN(Cc2cc(F)cc(F)c2)CC1,5,-1%,8,-7%,-2%,0
Cc1ccc2nc(NCc3ccccc3)c3nnnn3c2c1,-1,.,8,.,.,1
CC(=O)c1cccc(NC(=O)/C(=C/c2ccco2)NC(=O)c2ccco2)c1,38*,1%,11,10%,-4%,1
CCOc1ccc(-c2c(C(=O)N/N=C/c3ccsc3)nnn2-c2nonc2N)cc1,2,0%,33,-24%,-4%,38*
O=C(Nc1cccnc1)c1cc2c(s1)-c1ccccc1OC2,-18,-2%,-46*,10%,5%,9
Cc1ccc(NC(=O)COCc2cc(-c3cccs3)on2)cc1Cl,1,.,5,.,.,4
COc1cc(NC(=O)COCc2cc(-c3ccc4c(c3)OCO4)on2)c(OC)cc1Cl,0,.,1,.,.,4
Cc1nc(C)c(-c2csc(Nc3ccc(O)cc3C)n2)s1,-10,1%,-32*,3%,-1%,7
CCOc1ccc(CNCCNC(=O)c2nonc2N)cc1,0,-1%,-11,16%,-8%,2
COc1ccc(-c2noc(-c3ccc(NCc4ccco4)c([N+](=O)[O-])c3)n2)cc1,2,.,-32*,.,.,2
O=C(CCSCc1ccccc1Cl)NCc1ccc(F)cc1Cl,-1,.,-19,.,.,68*
Cc1nc2ccccn2c1C(=O)N/N=C/c1ccccc1,2,0%,-5,-6%,2%,1
Cc1nc(C)c(-c2csc(Nc3ccc(F)cc3)n2)s1,-6,5%,-38*,-3%,-3%,0
O=C(CSc1nnc(-c2ccccc2Cl)o1)N1CCCc2ccccc21,-2,.,-7,.,.,9
COc1cccc(CNC(=O)c2cccc(NC(=O)C3=C(C)OCCS3)c2)c1,-9,3%,-40*,-1%,.,4
O=C(Nc1ccc(F)c(Cl)c1)c1ccc2c(Cl)c3c(nc2c1)CCCC3,0,.,0,.,.,1
O=C1C(=O)N(C2CCN(C(=O)c3ccccc3F)CC2)CCN1Cc1ccc(F)cc1,-3,.,-11,.,.,3
SMILES,D1 PAM,USP2a block,D1 antagonist,Eya2 inh,GALK inhibitor,D1 ag
CC(C)c1ccc(-c2noc(SCC(=O)N3CCCCC3C)n2)cc1 (configuration not stated),-1,.,-2,.,.,9
CC(=O)c1ccc(NC(=O)Cn2nc(C(F)(F)F)c3c2CCCC3)cc1,-5,.,-1,.,.,11
Cc1ccc(NC(=O)Cn2c(=O)n(Cc3nc(C)no3)c(=O)c3cc4c(cc32)OCO4)c(Cl)c1,-1,.,-3,.,.,-1
COc1ccc(CCC(C)NCc2ccc(Cl)c(Cl)c2)cc1 (configuration not stated),-2,0%,4,-1%,-1%,32*
CCO[C@H]1OC(C(=O)NC2CC2)=C[C@@H](c2ccc3c(c2)OCO3)[C@@H]1CCCO,-1,-1%,-7,-4%,-2%,-3
O=C(CCc1nc2ccccc2c(=O)[nH]1)OCc1ccc(-c2ccccc2)cc1,-3,2%,-39*,2%,1%,3
Cc1ccc2nc(N/C(=N/S(=O)(=O)c3ccc(F)cc3)c3ccccc3)sc2c1,-13,-5%,-44*,-9%,-1%,9
CCNS(=O)(=O)c1ccc(NC(=O)Cn2nc(C(F)(F)F)cc2C)cc1,-2,2%,-39*,16%,3%,7
Cc1ccc(-c2cc(-c3ccc4c(c3)NC(=O)CO4)nc3c2COc2ccc(C)cc2-3)cc1,-3,.,2,.,.,-1
C=Cc1ccc(Cn2c(C(=O)O)c(CNC3CCCCC3)c3ccc(C)cc32)cc1,-1,.,6,.,.,-1
CC(=O)c1cc2c(cc1NC(=O)CSc1nc3ccccc3[nH]1)OCO2,0,1%,-5,-3%,3%,0
CCCCCOc1c(Cl)cc(C(=O)N(Cc2ccc(C)o2)C2CCS(=O)(=O)C2)cc1Cl (configuration not stated),-2,.,14,.,.,30*
Cc1nc2ccn(Cc3ccco3)c(=O)c2cc1C(=O)N1CCN(c2ccccc2F)CC1,2,.,-5,.,.,0
